# Assay results published in PubChem BioAssay AID1159580 (chemical genetic matrix, 2015).
# Where “and” joins values, the source holds several entries; their conditions need not be identical. Identical values can stand only once. Out of some 5,500 compounds screened, about 2,000 (36%) were called active. Another 18% or so got no clear call; they are omitted. Some of the results follow. Unmarked numbers belong to inactive results. Cut-off read from the data, not from the text of the source: active = normalized growth mostly below about 0.91 (no sharp cut-off); inconclusive = no clear call, values can overlap the other calls; inactive = mostly above about 0.92.
# Assay: chemical genetic growth profiling, strain panel (AID 1159580);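 note: tested at 20 µM; growth read once vehicle control cultures reached saturation at 30 °C; 1 = growth at the plate median or of vehicle wells; lower values mean less growth of the strain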
# Conditions: growth OD
smiles,measurement,setting,value
COc1ccc(-c2cc(=O)c3c(O)cc(O)cc3o2)cc1O,normalized growth,"S. cerevisiae deletion strains, locus YAL013W, strain DEP1, active compounds read low",1
same,normalized growth,"S. cerevisiae deletion strains, locus YBR021W, strain FUR4, active compounds read low",0.985
same,normalized growth,"S. cerevisiae deletion strains, locus YBR229C, strain ROT2, active compounds read low",0.987
same,normalized growth,"S. cerevisiae deletion strains, locus YCL029C, strain bik1, active compounds read low",0.997
same,normalized growth,"S. cerevisiae deletion strains, locus YDL035C, strain GPR1, active compounds read low",0.983
same,normalized growth,"S. cerevisiae deletion strains, locus YDL074C, strain BRE1, active compounds read low",0.969
same,normalized growth,"S. cerevisiae deletion strains, locus YDL101C, strain DUN1, active compounds read low",0.998
same,normalized growth,"S. cerevisiae deletion strains, locus YDL134C, strain PPH21, active compounds read low",0.993
same,normalized growth,"S. cerevisiae deletion strains, locus YDL185W, strain tfp1, active compounds read low",1.01
same,normalized growth,"S. cerevisiae deletion strains, locus YDL192W, strain arf1, active compounds read low",0.999
same,normalized growth,"S. cerevisiae deletion strains, locus YDR101C, strain arx1, active compounds read low",0.98
same,normalized growth,"S. cerevisiae deletion strains, locus YDR150W, strain NUM1, active compounds read low",1
same,normalized growth,"S. cerevisiae deletion strains, locus YDR162C, strain NBP2, active compounds read low",0.961
same,normalized growth,"S. cerevisiae deletion strains, locus YDR318W, strain mcm21, active compounds read low",0.995
same,normalized growth,"S. cerevisiae deletion strains, locus YDR388W, active compounds read low",0.993
same,normalized growth,"S. cerevisiae deletion strains, locus YDR502C, strain sam2, active compounds read low",0.975
same,normalized growth,"S. cerevisiae deletion strains, locus YEL061C, strain CIN8, active compounds read low",0.994
same,normalized growth,"S. cerevisiae deletion strains, locus YER110C, active compounds read low",1
same,normalized growth,"S. cerevisiae deletion strains, locus YER155C, strain BEM2, active compounds read low",1
same,normalized growth,"S. cerevisiae deletion strains, locus YER167W, strain BCK2, active compounds read low",0.997
same,normalized growth,"S. cerevisiae deletion strains, locus YGL078C, strain dbp3, active compounds read low",0.989
same,normalized growth,"S. cerevisiae deletion strains, locus YGL086W, strain mad1, active compounds read low",0.981
same,normalized growth,"S. cerevisiae deletion strains, locus YGL248W, strain PDE1, active compounds read low",0.997
same,normalized growth,"S. cerevisiae deletion strains, locus YGR078C, strain PAC10, active compounds read low",0.952
same,normalized growth,"S. cerevisiae deletion strains, locus YGR135W, strain pre9, active compounds read low",0.962
same,normalized growth,"S. cerevisiae deletion strains, locus YGR229C, strain SMI1, active compounds read low",0.937
same,normalized growth,"S. cerevisiae deletion strains, locus YGR252W, strain gcn5, active compounds read low",0.96
same,normalized growth,"S. cerevisiae deletion strains, locus YHR030C, strain SLT2, active compounds read low",0.997 and 1.02
same,normalized growth,"S. cerevisiae deletion strains, locus YHR079C, strain IRE1 (second series), active compounds read low",0.983
same,normalized growth,"S. cerevisiae deletion strains, locus YHR079C, strain IRE1, active compounds read low",1.01
same,normalized growth,"S. cerevisiae deletion strains, locus YHR094C, strain hxt1, active compounds read low",1
same,normalized growth,"S. cerevisiae deletion strains, locus YHR129C, strain ARP1, active compounds read low",0.989
same,normalized growth,"S. cerevisiae deletion strains, locus YHR200W, strain rpn10, active compounds read low",0.99
same,normalized growth,"S. cerevisiae deletion strains, locus YIL066C, strain RNR3, active compounds read low",0.987
same,normalized growth,"S. cerevisiae deletion strains, locus YIL073C, strain SPO22, active compounds read low",1.02
same,normalized growth,"S. cerevisiae deletion strains, locus YIL125W, strain kgd1, active compounds read low",0.995
same,normalized growth,"S. cerevisiae deletion strains, locus YIR030C, strain dcg1, active compounds read low",0.991
same,normalized growth,"S. cerevisiae deletion strains, locus YJL095W, strain BCK1, active compounds read low",0.944 and 0.996
same,normalized growth,"S. cerevisiae deletion strains, locus YJL134W, strain LCB3, active compounds read low",0.998
same,normalized growth,"S. cerevisiae deletion strains, locus YJL168C, strain set2, active compounds read low",0.998
same,normalized growth,"S. cerevisiae deletion strains, locus YJL187C, strain SWE1 (second series), active compounds read low",0.967
same,normalized growth,"S. cerevisiae deletion strains, locus YJR043C, strain POL32, active compounds read low",0.998
same,normalized growth,"S. cerevisiae deletion strains, locus YJR066W, strain TOR1, active compounds read low",0.986
same,normalized growth,"S. cerevisiae deletion strains, locus YJR075W, strain HOC1, active compounds read low",1.04
same,normalized growth,"S. cerevisiae deletion strains, locus YKL009W, strain mrt4, active compounds read low",0.89
same,normalized growth,"S. cerevisiae deletion strains, locus YKL068W, active compounds read low",0.968
same,normalized growth,"S. cerevisiae deletion strains, locus YKL085W, strain MDH1 (second series), active compounds read low",0.913 (active)
same,normalized growth,"S. cerevisiae deletion strains, locus YKL085W, strain MDH1, active compounds read low",0.913 (active)
same,normalized growth,"S. cerevisiae deletion strains, locus YKL190W, strain CNB1, active compounds read low",0.993
same,normalized growth,"S. cerevisiae deletion strains, locus YKR001C, strain vps1, active compounds read low",1
same,normalized growth,"S. cerevisiae deletion strains, locus YLR039C, strain RIC1, active compounds read low",0.928
same,normalized growth,"S. cerevisiae deletion strains, locus YLR058C, strain SHM2, active compounds read low",0.989
same,normalized growth,"S. cerevisiae deletion strains, locus YLR102C, strain apc9, active compounds read low",0.995
same,normalized growth,"S. cerevisiae deletion strains, locus YLR113W, strain HOG1, active compounds read low",0.888
same,normalized growth,"S. cerevisiae deletion strains, locus YLR262C, strain YPT6, active compounds read low",0.921
same,normalized growth,"S. cerevisiae deletion strains, locus YLR268W, strain sec22, active compounds read low",0.944
same,normalized growth,"S. cerevisiae deletion strains, locus YLR330W, strain CHS5, active compounds read low",0.999
same,normalized growth,"S. cerevisiae deletion strains, locus YLR342W, strain FKS1 (second series), active compounds read low",1.02
same,normalized growth,"S. cerevisiae deletion strains, locus YLR371W, strain rom2, active compounds read low",0.99
same,normalized growth,"S. cerevisiae deletion strains, locus YLR418C, strain cdc73, active compounds read low",0.925
same,normalized growth,"S. cerevisiae deletion strains, locus YML016C, strain PPZ1, active compounds read low",0.991
same,normalized growth,"S. cerevisiae deletion strains, locus YML032C, strain rad52, active compounds read low",1.01
same,normalized growth,"S. cerevisiae deletion strains, locus YML124C, strain tub3, active compounds read low",0.988
same,normalized growth,"S. cerevisiae deletion strains, locus YMR078C, strain ctf18, active compounds read low",1
same,normalized growth,"S. cerevisiae deletion strains, locus YMR223W, strain ubp8, active compounds read low",0.993
same,normalized growth,"S. cerevisiae deletion strains, locus YMR263W, strain SAP30, active compounds read low",0.982
same,normalized growth,"S. cerevisiae deletion strains, locus YMR307W, strain GAS1, active compounds read low",1.08
same,normalized growth,"S. cerevisiae deletion strains, locus YNL067W, strain RPL9B, active compounds read low",0.983
same,normalized growth,"S. cerevisiae deletion strains, locus YNL128W, strain TEP1, active compounds read low",0.988
same,normalized growth,"S. cerevisiae deletion strains, locus YNL153C, strain GIM3, active compounds read low",0.958
same,normalized growth,"S. cerevisiae deletion strains, locus YNL183C, strain NPR1, active compounds read low",0.921
same,normalized growth,"S. cerevisiae deletion strains, locus YNL233W, strain BNI4, active compounds read low",0.947
same,normalized growth,"S. cerevisiae deletion strains, locus YNL250W, strain rad50, active compounds read low",1
same,normalized growth,"S. cerevisiae deletion strains, locus YNL271C, strain bni1, active compounds read low",1
same,normalized growth,"S. cerevisiae deletion strains, locus YNL298W, strain CLA4, active compounds read low",1.03
same,normalized growth,"S. cerevisiae deletion strains, locus YNL307C, strain MCK1, active compounds read low",1
same,normalized growth,"S. cerevisiae deletion strains, locus YNL322C, strain KRE1, active compounds read low",0.996
same,normalized growth,"S. cerevisiae deletion strains, locus YNR052C, strain pop2, active compounds read low",0.994
same,normalized growth,"S. cerevisiae deletion strains, locus YOL006C, strain TOP1, active compounds read low",0.973
same,normalized growth,"S. cerevisiae deletion strains, locus YOL012C, strain htz1",0.983
same,normalized growth,"S. cerevisiae deletion strains, locus YOL147C, strain pex11, active compounds read low",0.992
same,normalized growth,"S. cerevisiae deletion strains, locus YOR061W, strain CKA2, active compounds read low",1
same,normalized growth,"S. cerevisiae deletion strains, locus YOR069W, strain VPS5, active compounds read low",0.998
same,normalized growth,"S. cerevisiae deletion strains, locus YOR136W, strain idh2, active compounds read low",0.993
same,normalized growth,"S. cerevisiae deletion strains, locus YOR144C, strain elg1, active compounds read low",0.997
same,normalized growth,"S. cerevisiae deletion strains, locus YOR184W, strain ser1, active compounds read low",0.982
same,normalized growth,"S. cerevisiae deletion strains, locus YOR231W, strain MKK1, active compounds read low",1.01
same,normalized growth,"S. cerevisiae deletion strains, locus YOR316C, strain cot1, active compounds read low",0.989
same,normalized growth,"S. cerevisiae deletion strains, locus YPL055C, strain LGE1, active compounds read low",0.97
same,normalized growth,"S. cerevisiae deletion strains, locus YPL241C, strain CIN2, active compounds read low",1
same,normalized growth,"S. cerevisiae deletion strains, locus YPL256C, strain CLN2, active compounds read low",0.993
same,normalized growth,"S. cerevisiae deletion strains, locus YPR119W, strain clb2, active compounds read low",0.993
same,normalized growth,"S. cerevisiae deletion strains, locus YPR141C, strain kar3, active compounds read low",1.01
same,normalized growth,"S. cerevisiae deletion strains, locus YPR163C, strain tif3, active compounds read low",1.01
same,normalized growth,"S. cerevisiae deletion strains, locus YPR167C, strain met16, active compounds read low",0.991
same,normalized growth,"S. cerevisiae deletion strains, strain wtn01, active compounds read low",0.977
same,normalized growth,"S. cerevisiae strains, strain wild type, active compounds read low",0.99
